Compounds with a hit are over-represented: about 19% of the library has one in this group of screens.
TGFb SMAD3 inh: qHTS for Inhibitors of TGF-b | HepG2 CAGA-GFP TGF-b/SMAD3 reporter, GFP fluorescence, 18 h; TGF-beta stimulated, 500 pg/mL final | AID 588855, 2011 | actives 1.2% (n = 410,000) | Potency, µM (doses to about 46.1 µM), inactives show top-dose activity, negative = inhibition, usual class: inhibitors; also: potency is read from the fitted curve at half-maximal effect; % is scaled to controls: 0 for no effect and ±100 for the full control effect; nearly all actives have a fitted effect of over 65% in size
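Using HEPG2 CAGA-GFP reporter cells at 1000 cells/well, we pinned test compounds, stimulated with recombinant TGF-beta (500 pg/mL final) and measured total well GFP after 18 h.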
TDP1 block: qHTS Assay for Inhibitors of Tyrosyl-DNA Phosphodiesterase (TDP1) | Tyrosyl-DNA phosphodiesterase 1 (Homo sapiens), Q9NUW8 | recombinant TDP1, AlphaScreen DNA substrate cleavage | Potency, µM (highest dose often 130 µM), without a hit: top-dose activity change, negative = inhibition, usual class: inhibitors | actives 0.28% (n = 350,000) | AID 485290, 2010; also: potency is read from the fitted curve at half-maximal effect; % is scaled to controls: 0 for no effect and ±100 for the full control effect; nearly all actives have a fitted effect of over 40% in size
Target sequence (Q9NUW8 whole entry, looked up): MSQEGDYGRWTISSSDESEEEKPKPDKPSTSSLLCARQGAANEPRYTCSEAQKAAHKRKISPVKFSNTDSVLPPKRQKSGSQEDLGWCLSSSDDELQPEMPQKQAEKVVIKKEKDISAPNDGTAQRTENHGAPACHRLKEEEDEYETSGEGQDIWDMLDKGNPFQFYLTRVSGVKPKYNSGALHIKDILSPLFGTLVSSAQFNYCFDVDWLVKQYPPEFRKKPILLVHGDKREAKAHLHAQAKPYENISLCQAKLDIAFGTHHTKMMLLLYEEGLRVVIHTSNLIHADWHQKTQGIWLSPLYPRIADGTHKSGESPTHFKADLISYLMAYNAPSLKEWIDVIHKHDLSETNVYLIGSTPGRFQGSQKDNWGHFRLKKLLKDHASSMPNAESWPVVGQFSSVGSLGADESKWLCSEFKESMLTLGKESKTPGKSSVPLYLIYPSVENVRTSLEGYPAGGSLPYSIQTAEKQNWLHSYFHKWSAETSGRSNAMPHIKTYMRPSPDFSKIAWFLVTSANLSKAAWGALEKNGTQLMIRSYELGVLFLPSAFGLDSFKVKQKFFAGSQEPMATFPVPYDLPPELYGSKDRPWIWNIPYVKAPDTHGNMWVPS
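Recombinant human Tdp1 (E. coli-expressed, 1 nM final) preincubated with compounds 15 min at room temperature, then 5'-biotin/3'-phosphotyrosine-FITC DNA substrate (15 nM final) added for 5 min. AlphaScreen beads (10 ug/ml final) added 10 min; cleavage lowers signal.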
HepG2 viability: qHTS for Inhibitors of TGF-b: Cytotox Counterscreen; Potency, µM (highest dose often 46.1 µM), without a hit: at the highest dose activity change, negative = cytotoxicity, hits mostly cytotoxic; AID 588856, 2011; HepG2 CAGA-GFP viability, ATP luminescence, 18 h; actives 0.76% (n = 410,000); also: potency is read from the fitted curve at half-maximal effect
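HepG2 CAGA-GFP cells (1000/well, DMEM with 1% FBS) received compound, then TGF-beta at 500 pg/mL final, and were incubated 18 hours at 37 degrees C. Viability was read by CellTiter-Glo luminescence. Media-only wells were set as complete cell-killing and DMSO as no toxicity.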
TDP1 cell CPT: qHTS for Inhibitors of human tyrosyl-DNA phosphodiesterase 1 (TDP1): qHTS in cells in presence of CPT; chicken DT40 Tdp1-/-;hTDP1 cells + 20 nM CPT, ATP luminescence, 48 h; Potency, µM (highest dose often 46.2 µM), for inactives: top-dose activity change, negative = growth inhibition, most hits filed as inhibitors; actives 12% (n = 420,000); also: potency is read from the fitted curve at half-maximal effect; % is scaled to controls: 0 for no effect and ±100 for the full control effect; nearly all actives have a fitted effect of over 55% in size
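Cell growth measured by CellTiter-Glo luminescence after a minimum 48 h, 37 C compound exposure with 20 nM CPT in Tdp1-knockout DT40 cells stably expressing hTDP1, seeded 400/well; qHTS titration format.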
IL1B secr inh: qHTS for Inhibitors of Inflammasome Signaling: IL-1-beta AlphaLISA Primary Screen | THP-1 LPS/ATP IL-1B secretion, AlphaLISA, 16 h; active compounds read low | activity change, % at 57.5 µM | actives 4.7% (n = 360,000) | AID 743279, 2014; in the data active = activity change below about -50%; inconclusive = mostly about -30% to -49%; also: % is scaled to controls: 0 for no effect and ±100 for the full control effect
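Secreted IL-1B measured by AlphaLISA bead assay after 16 h compound exposure of THP-1 cells; compounds (final up to 57.5 uM) added 1 h before LPS (250 ng/mL) and ATP (1.25 mM) stimulation; lower signal means less secretion.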
DT40 TDP1 no CPT: qHTS for Inhibitors of human tyrosyl-DNA phosphodiesterase 1 (TDP1): qHTS in cells in absence of CPT; DT40 Tdp1-/- hTDP1 cells, no CPT, ATP luminescence, 48 h; Potency, µM (doses to about 46.2 µM), without a hit: at the top dose activity change, negative = growth inhibition, actives largely listed as inhibitors; actives 15% (n = 420,000); AID 686978, 2013; also: potency is read from the fitted curve at half-maximal effect; % is scaled to controls: 0 for no effect and ±100 for the full control effect; nearly all actives have a fitted effect of over 55% in size
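Readout: luminescence from CellTiter-Glo after 30 min in the dark at RT. Cells: DT40 Tdp1-/- with stable hTDP1, 400/well. Exposure: compounds alone, ≥48 hr, 37 °C.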
* marks the source's active call; other numbers are inactive results; ? = inconclusive; . = no result given; ! = not active in a repeat. Unless noted, calls follow the shape of the dose curve; as a rule, active = well fitted curve in the direction sought with a large enough effect; inconclusive = small, poorly fitted or top-dose-only effect, or another doubt; inactive = no such curve, though single readings can be large; an effect the other way counts as inactive or inconclusive.

SMILES	TGFb SMAD3 inh	TDP1 block	HepG2 viability	TDP1 cell CPT	IL1B secr inh	DT40 TDP1 no CPT
CCOC(=O)c1cc(-c2ccccc2)n(CCCC(=O)Nc2cccc(Cl)c2C)c1C	11µM*	2%	-56%	?	.	?
CCOC(=O)C1=C(COC(=O)CCS(=O)(=O)c2ccc(C)cc2)NC(=O)NC1C (stereo not given)	1%	-1%	-6%	?	-80*	-24%
CCC(C)NC(=O)c1ccc2c(Cl)c3c(nc2c1)CCC3 (stereo not given)	-12%	3%	-43%	-17%	?	-18%
CCOC(=O)c1c(CN2CCCCC2)oc2ccc(OC)cc12	6%	3%	-31%	?	13	23µM*!
CC1(C(=O)NCc2cccc(Cl)c2)Cc2c(-c3ccc(C(N)=O)cc3)ccnc2O1 (stereo not given)	-3%	.	-5%	-27%	-16	?
CCOc1ccc(N=Cc2ccc([N+](=O)[O-])cc2)c(O)c1	?	.	-100%	23µM*	-52*	12µM*
CC[C@H](C)[C@H](NC(=O)[C@H](Cc1ccc(O)cc1)NC(=O)[C@H](Cc1cnc[nH]1)NC(=O)[C@H](CCCNC(=N)N)NC(=O)[C@H](CC(C)C)NC(=O)[C@H](C)NC(=O)[C@H](CO)NC(=O)[C@H](Cc1ccc(O)cc1)NC(=O)[C@H](Cc1ccc(O)cc1)NC(=O)[C@H](CCCNC(=N)N)NC(=O)[C@H](C)NC(=O)[C@H](CC(C)C)NC(=O)[C@H](CC(=O)O)NC(=O)[C@H](CCC(=O)O)NC(=O)[C@H](C)NC(=O)[C@@H]1CCCN1C(=O)[C@H](C)NC(=O)[C@H](CC(=O)O)NC(=O)[C@H](CCC(=O)O)NC(=O)CNC(=O)[C@@H]1CCCN1C(=O)[C@H](CC(N)=O)NC(=O)[C@H](CC(=O)O)NC(=O)[C@@H]1CCCN1C(=O)[C@H](CCCCN)NC(=O)[C@H](CO)NC(=O)[C@@H]1CCCN1C(=O)[C@@H](N)Cc1ccc(O)cc1)C(=O)N[C@@H](CC(N)=O)C(=O)N[C@@H](CC(C)C)C(=O)N[C@H](C(=O)N[C@H](C(=O)N[C@@H](CCCNC(=N)N)C(=O)N[C@@H](CCC(N)=O)C(=O)N[C@@H](CCCNC(=N)N)C(=O)N[C@@H](Cc1ccc(O)cc1)C(N)=O)[C@@H](C)O)[C@@H](C)CC	.	8%	.	.	.	.
CC(C)CCNC(=O)COC(=O)c1cc(Br)c(Br)s1	3%	-2%	0%	2%	8	8%
Cc1ccc(Cn2c(CO)cnc2SCc2ccc(F)cc2)cc1	-16%	8%	-41%	10µM*	.	16µM*
COc1ccccc1NC(=O)CSC1=Nc2ccccc2C2=NC(CCC(=O)NCCc3ccccc3)C(=O)N12 (stereo not given)	15%	0%	-5%	?	.	23µM*
CCOC(=O)c1c(C)c(-c2ccccc2)n(CC(=O)Nc2cccc(F)c2)c1C	-41%	2%	-20%	5%	.	?
CCOC(=O)C1(CCCc2ccccc2)CCN(C(=O)C2=C(C)OCCO2)CC1	-16%	.	-33%	?	-80*	21µM*
Cc1ccc(Cn2c(=O)c3cccnc3n(CC(=O)Nc3cc(Cl)ccc3C)c2=O)cc1	-6%	-6%	0%	-22%	.	?
N#Cc1cc2ccccc2n2nnnc12	-27%	5%	-14%	14%	-2	1%
COc1ccc(CNCCC(c2ccccc2)c2ccc(OC(C)C)cc2)cc1OC (stereo not given)	?	.	-104%	23µM*	.	23µM*
O=C(NC1CCS(=O)(=O)C1)/C(=C\c1ccc(F)cc1)NC(=O)c1ccccc1 (stereo not given)	3%	-1%	4%	10%	0	12%
CCN(CC)S(=O)(=O)c1ccc(N2CCOCC2)c(NC(=O)c2cc([N+](=O)[O-])ccc2Cl)c1	5%	6%	6%	1%	0	1%
O=c1nc(-c2ccccc2)c2cc(Cl)ccc2[nH]1	5%	3%	-10%	?	-19	1.3µM*
Cn1c(=O)c2c(ncn2CC(=O)Nc2ccccc2)n(C)c1=O	-1%	3%	15%	-23%	8	-29%
COc1ccc2nc(C)cc(Nc3ccc(N4CCOCC4)cc3)c2c1	?	7%	-48%	?	.	21µM*
CCOCCCn1c(=N)c(C(=O)NCc2ccc3c(c2)OCO3)cc2c(=O)n3cccc(C)c3nc21	-1%	-6%	-26%	?	-60*	?
CCn1cc(C(=O)NN)c(=O)c2cc(F)c(N3CCOCC3)cc21	?	.	1%	6%	8	-29%
